# Test results reported in PubChem BioAssay (Tox21).
# Records with an inconclusive call do not appear. Activity calls are given as the source filed them. The call rests on the fitted dose curve; in most records, active means well fitted inhibition curve with a large enough effect in the repeat runs; inconclusive means weak or mixed curves; inactive means no such curve, though single readings can be large or run the other way.
# Target: Cytochrome P450 2C19 (Homo sapiens) (UniProt P33261)
# Assay: Cytochrome P450 Family 2 Subfamily C Member 19 (CYP2C19) small molecule antagonists: luciferase reporter qHTS assay (AID 1671197); further: nearly all actives have a fitted effect of over 65% in size
# Settings: P450-Glo CYP2C19 enzyme, luciferin luminescence, 1 h; series mostly up to 115 µM; activity change, negative = inhibition: at the top concentration
# Description: National Center for Advancing Translational Sciences [NCATS]
# U.S. Environmental Protection Agency [EPA]
# National Institutes of Environmental Health Sciences [NIEHS]
# National Toxicology Program [NTP]
# U.S. Food and Drug Administration [FDA]
# Cytochrome P450 (CYP) enzymes are membrane-bound hemeproteins that play a key role in metabolism of drugs and xenobiotics. Evaluation of the effect of chemicals on CYP isozymes is useful to minimize the adverse drug reactions and toxicities in drug development process. Tox21 chemicals were tested for their effect on CYP enzyme activities by using P450-Glo (TM) screening systems (Promega Corporation, Madison, WI). These systems provide a luminescent method containing proluciferin substrates and are converted to luciferin products by CYP isozymes. The luciferin products formed are detected with a luciferin detection reagent, and the amount of light produced is proportional to CYP activity. P450-Glo (TM) CYP2C19 screening system (Catalog. No. V9880) was used to detect the compounds that interfere in CYP2C19 activity. The positive control compound used for CYP2C19 assay is ketoconazole (Sigma-Aldrich, St. Louis, MO).
# Tox21 Assay Protocol Summary:
# Two ul of enzyme-substrate mix was dispensed into medium binding white/solid 1536-well plates (Greiner Bio-One North America Inc., Monroe, NC) using a BioRaptr Flying Reagent Dispenser (FRD, Beckman Coulter, Brea, CA). Compounds dissolved in DMSO and positive control (ketoconazole) were transferred to the assay plates at 23 nl using a Pintool station (Wako, San Diego, CA). The assay plates were incubated at room temperature for 10 min. Then 2 ul of NADPH regeneration solution was added to each well of the assay plates using an FRD and incubated at 37C for 1 h. The reaction was stopped by adding 4 ul of detection reagent using an FRD and after 20 min incubation at room temperature the luminescence signal was measured using a ViewLux plate reader (Perkin Elmer, Shelton, CT). Data were expressed as relative luminescence units.
# On the % scale 0 is the no-effect control and ±100 the full control effect; potency means the concentration at half of the fitted maximal effect.
# Chain of Cytochrome P450 2C19 (Homo sapiens) (P33261 whole entry, looked up): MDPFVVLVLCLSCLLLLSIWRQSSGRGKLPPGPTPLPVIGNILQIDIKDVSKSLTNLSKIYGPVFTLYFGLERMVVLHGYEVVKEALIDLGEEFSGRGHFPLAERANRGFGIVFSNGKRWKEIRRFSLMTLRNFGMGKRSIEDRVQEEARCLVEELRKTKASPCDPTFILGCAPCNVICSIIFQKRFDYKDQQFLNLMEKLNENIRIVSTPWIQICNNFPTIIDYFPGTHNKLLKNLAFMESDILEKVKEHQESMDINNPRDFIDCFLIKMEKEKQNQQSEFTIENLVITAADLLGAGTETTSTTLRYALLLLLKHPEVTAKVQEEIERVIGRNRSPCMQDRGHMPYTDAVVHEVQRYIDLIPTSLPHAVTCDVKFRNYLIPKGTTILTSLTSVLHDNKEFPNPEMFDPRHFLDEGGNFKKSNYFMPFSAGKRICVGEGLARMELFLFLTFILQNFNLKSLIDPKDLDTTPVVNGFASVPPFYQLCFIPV
Structure (SMILES),"activity change, negative = inhibition",Potency
N#Cc1ccccc1O,-1.26% (inactive),–
CCCCC1CCC(O)CC1 (stereo not given),20.3% (inactive),–
CCOc1ccccc1OCC1CNCCO1 (stereo not given),5.38% [at 52.9 µM] (inactive),–
COCCc1ccccn1,-3.35% [at 52.9 µM] (inactive),–
CC(C)[C@H]1CC[C@H](C)C[C@@H]1O,30.5% (inactive),–
C=Cc1ccc(C(C)(C)C)cc1,-12.1% (inactive),–
OC1(c2ccc(Cl)cc2)CCNCC1,–,3.09 µM (active)
O=C(O)c1cc2ccccc2nc1C(=O)O,-1.72% (inactive),–
CC1(C)O[C@H]2CC(=O)OC[C@]23[C@H]2CC[C@@]4(C)[C@H](c5ccoc5)OC(=O)[C@H]5O[C@]54[C@]2(C)C(=O)C[C@@H]13,-0.956% [at 52.9 µM] (inactive),–
O=C=NCC1CCCC(CN=C=O)C1 (stereo not given),–,71 µM (active)
ONc1ccccc1,–,88.5 µM (active)
OCC1CCC(CO)CC1 (stereo not given),-1.08% (inactive),–
CC(CO)(CO)CO,9.47% (inactive),–
O=C[O][Al]([O]C=O)[O]C=O,7.08% (inactive),–
CCCCCCCCCCCCCBr,–,70.8 µM (active)
COC(C)(OC)OC,27.8% (inactive),–
CC12CCC(C1)C(C)(C)C2O (stereo not given),41.7% (inactive),–
CC(S)C(C)S (stereo not given),-17.9% (inactive),–
Cc1c(Cl)cccc1Cl,30.9% (inactive),–
CC(C)CCOC(=O)c1ccccc1,4.16% (inactive),–

Structure (SMILES),"activity change, negative = inhibition",Potency
CC1(C)Cc2cccc(N)c2O1,–,17.8 µM (active)
c1ccc(B(c2ccccc2)c2ccccc2)cc1,–,17.8 µM (active)
CCCCCCCCCCOC(C)=O,15% (inactive),–
Cc1c(N)cccc1Cl,-17.5% (inactive),–
O=C(O)CONC(=O)c1ccccc1,-0.0741% (inactive),–
CCNC(=O)NCc1cccc(Cl)c1,-5.79% [at 52.9 µM] (inactive),–
C/C=C(\C)C(C)=O,9.25% (inactive),–
CCCCOC(=O)[C@H](C)O,-4.48% (inactive),–
O=C1CCC(=O)N1Cl,2.33% (inactive),–
CC(=O)O[C@H]1C[C@@H]2CC[C@@]1(C)C2(C)C,-10.3% (inactive),–
C=CCN1C[C@H](C(=O)N(CCCN(C)C)C(=O)NCC)C[C@@H]2c3cccc4[nH]cc(c34)C[C@H]21,-5.54% [at 52.9 µM] (inactive),–
CC(=O)Nc1ccc(OC(=O)c2ccccc2OC(C)=O)cc1,19.7% [at 52.9 µM] (inactive),–
C/C(CC(C)C)=N\O,2.46% (inactive),–
CC(=O)OCC(=O)Nc1cc(C#N)cc(NC(=O)COC(C)=O)c1Cl,-11.3% [at 52.9 µM] (inactive),–
COc1ccc2c(c1)c1c3n2CCN(C)C3=NCC1,2.47% [at 52.9 µM] (inactive),–
c1ccc2c(CC3=NCCN3)cccc2c1,6.78% [at 52.9 µM] (inactive),–
Cc1cccc(Cl)c1,18.8% (inactive),–
CCCCCCC1(C)CCC(=O)O1 (stereo not given),10.4% (inactive),–
CCCC(CC)c1ccccc1 (stereo not given),-16.8% (inactive),–
CC1CC(=O)CC(C)(C)C1 (stereo not given),3.09% (inactive),–
